Measurements reported in PubChem BioAssay (Tox21).
Records with an inconclusive call do not appear. Active and inactive are the calls of the source. Unless noted, calls follow the shape of the dose curve; as a rule, active = well fitted curve in the direction sought with a large enough effect in the repeat runs; inconclusive = weak or mixed curves; inactive = no such curve, though single readings can be large; an effect the other way counts as inactive or inconclusive.

How the values were obtained:
[1] = molecular target: Thyrotropin receptor (Homo sapiens) (UniProt P16473); assay: qHTS assay to identify small molecule antagonists of the thyroid stimulating hormone receptor (TSHR) signaling pathway (AID 1259385; calls by dose curve; also: nearly all actives have a fitted effect of over 20% in size)
Outline: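 TSHR-HEK293 cells were plated and held 18 h at 37C/5% CO2, then given compound plus Ro20-1724 and stimulated with TSH at 1.5 ng/mL final. After 30 min at room temperature, cAMP was detected with cAMP-d2/anti-cAMP-cryptate (1 h) by fluorescence.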

[2] = molecular target: Progesterone receptor (Homo sapiens) (UniProt P06401); assay: qHTS assay to identify small molecule agonists of the progesterone receptor (PR) signaling pathway (AID 1346784; calls by dose curve; also: nearly all actives have a fitted effect of over 30% in size; also: potency is read from the fitted curve at half-maximal effect)
Outline: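 Agonist qHTS: compounds pinned onto 3,000 PR-UAS-bla HEK 293T cells per well in charcoal-stripped serum medium, 16hr at 37C, then beta-lactamase activity measured by LiveBLAzer FRET fluorescence after 2 hours at room temperature.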

[3] = molecular target: Progesterone receptor (Homo sapiens) (UniProt P06401); assay: qHTS assay to identify small molecule antagonists of the progesterone receptor (PR) signaling pathway (AID 1346795; active = well fitted inhibition curve with a large enough effect in the signal ratio in the repeat runs, not every such curve was filed as active; the % refers to the signal ratio; also: potency is read from the fitted curve at half-maximal effect)
Outline: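 Antagonist mode with agonist R5020 at 1 nM final and 16 hr incubation at 37C. Reporter was beta-lactamase driven by UAS in HEK293T (PR-UAS-bla), 2% charcoal-stripped serum; signal from LiveBLAzer FRET substrate, 2 hr at room temperature.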

[4] = qHTS assay to identify small molecule agonists of the progesterone receptor (PR) signaling pathway - cell viability counter screen (AID 1346799; calls by dose curve; also: nearly all actives have a fitted effect of over 45% in size)
Outline: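 Cytotoxicity measured by CellTiter-Glo luminescence (30 min, RT) in the same wells as the PR beta-lactamase agonist read. Those HEK293T cells had 16 h compound treatment at 37 C in 2% charcoal-stripped FBS medium.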

[5] = qHTS assay to identify small molecule antagonists of the TGF-beta/Smad signaling pathway - cell viability counter screen (AID 1346824); also: nearly all actives have a fitted effect of over 50% in size
Outline: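 SBE-bla HEK 293T cells were plated overnight at 37 C, then given compounds in DMSO plus TGF-beta1 (added as 0.25 ng/mL solution) for 5 hr. After the bla read, CellTiter-Glo was added to the same wells and luminescence read after 30 min at room temperature.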

[6] = qHTS assay to identify small molecule agonists of the TGF-beta/Smad signaling pathway - cell viability counter screen (AID 1346829); also: top concentration of the series differs between compounds; nearly all actives have a fitted effect of over 45% in size
Outline: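 Luminescence from CellTiter-Glo, read after a 30 min room-temperature incubation, gives cell viability of SBE-bla HEK 293T cells treated 5 hr with compounds at 37 C.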

[7] = qHTS assay to identify small molecule agonists of the TGF-beta/Smad signaling pathway (AID 1346859; active = well fitted activation curve with a large enough effect in the signal ratio in the repeat runs, not every such curve was filed as active; the % refers to the signal ratio; also: series mostly up to about 77 µM)
Outline: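 Fluorescence (ex 405 nm; em 460 and 530 nm) was read 2 h after LiveBLAzer FRET substrate at RT. The preceding compound treatment of overnight-plated SBE-bla HEK293T cells lasted 5 h at 37 C.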

[8] = molecular target: Thyrotropin-releasing hormone receptor (Homo sapiens) (UniProt P34981); assay: qHTS assay to identify small molecule antagonists of the thyrotropin-releasing hormone receptor (TRHR) signaling pathway (AID 1346877; active = well fitted inhibition curve with a large enough effect in the repeat runs, not every such curve was filed as active; also: series mostly up to about 51 µM)
Outline: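 TRHR-expressing HEK293 cells were seeded, cultured 18 h at 37 °C, then loaded with calcium dye for 2 h. Compounds were pre-incubated 5 min at room temperature before 1 nM TRH (final) was added, and kinetic fluorescence was recorded for 3 min.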

[9] = molecular target: Thyrotropin-releasing hormone receptor (Homo sapiens) (UniProt P34981); assay: qHTS assay to identify small molecule agonists of the thyrotropin-releasing hormone receptor (TRHR) signaling pathway (AID 1346891; calls by dose curve; also: series mostly up to about 58 µM)
Outline: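 Agonist-mode intracellular calcium readout: kinetic fluorescence over 3 min at 1 s intervals after compound addition to TRHR-HEK293 cells (18 h seeded, 2 h dye-loaded at 37 C). Fifteen concentrations, triplicates.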

[10] = Caspase-3/7 induction in HepG2 cells by small molecules, qHTS assay (AID 1346978); also: nearly all actives have a fitted effect of over 15% in size
Outline: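 Wild-type HepG2 cells (2,000/well) were settled 5 h at 37 C, 5% CO2, then exposed to compounds in DMSO for 17 h. Caspase-3/7 activity was read by luminescence 30 min after adding Caspase-Glo 3/7 reagent at room temperature.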

[11] = Caspase-3/7 induction in CHO-K1 cells by small molecules, qHTS assay (AID 1346980); also: nearly all actives have a fitted effect of over 15% in size
Outline: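 Wild-type cells were seeded at 1,500 per well and settled 5 hr at 37 C, 5% CO2, then exposed to DMSO-dissolved compounds for 17 hr. Caspase-Glo 3/7 reagent was added, and luminescence was read after 30min at room temperature.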

[12] = Caspase-3/7 induction in HepG2 cells by small molecules, qHTS cell viability counter screen (AID 1346981); also: series mostly up to about 92 µM; nearly all actives have a fitted effect of over 30% in size
Outline: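 Wild-type HepG2 cells (2,000/well) were allowed to settle for 5 hr at 37 C, 5% CO2, then dosed with compounds in DMSO by pin transfer. After 16 hr at 37 C, CellTiter-Fluor was added and fluorescence read 1 hr later.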

[13] = molecular target: Nuclear receptor subfamily 1 group I member 2 (Homo sapiens) (UniProt O75469); assay: Human pregnane X receptor (PXR) small molecule agonists, qHTS assay (AID 1346982); also: nearly all actives have a fitted effect of over 35% in size; also: potency is read from the fitted curve at half-maximal effect
Outline: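 PXR-Luc HepG2 cells (CYP3A4 promoter-driven luciferase) were seeded in medium with 5% charcoal-stripped FBS, left 5 hr at 37 C, then exposed to compounds in DMSO for 24 hr. Luminescence was read after ONE-Glo addition.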

[14] = qHTS assay to identify small molecule agonists of the estrogen receptor alpha (ER-alpha) signaling pathway in the presence of an antagonist - cell viability counter screen (AID 1259386);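 also: series mostly up to about 92 µM; cells exposed to compounds for 22 h at 37 °C before the viability read; nearly all actives have a fitted effect of over 30% in size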
Outline: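 VM7Luc4E2 cells (endogenous full-length ER-alpha, 4×ERE-luciferase) were held 5 days in phenol red-free medium with 10% charcoal-stripped FBS, plated, then given 10.0nM ICI-182,780 and compounds at 15 concentrations for 22hr at 37C; viability read by CellTiter-Fluor fluorescence.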

[15] = Human pregnane X receptor (PXR) small molecule agonists, qHTS cell viability counter screen (AID 1346977); also: nearly all actives have a fitted effect of over 50% in size
Outline: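 Same-well viability read: CellTiter-Fluor added after 23 hr compound exposure, fluorescence measured 1 hr later. Cells were PXR-Luc HepG2 seeded at 2,000/well in 5% charcoal-stripped FBS medium, rested 5 hr before dosing at 37 C.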

[16] = Caspase-3/7 induction in CHO-K1 cells by small molecules, qHTS cell viability counter screen (AID 1346979); also: nearly all actives have a fitted effect of over 35% in size
Outline: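 Cytotoxicity counter screen: CellTiter-Fluor added to compound-treated wild-type CHO-K1 cells at 16 h (37C, 5% CO2), fluorescence measured 1 h later; same wells as caspase-3/7 measurement.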

[17] = qHTS assay to identify small molecule antagonists of the progesterone receptor (PR) signaling pathway - cell viability counter screen (AID 1346798); also: series mostly up to about 92 µM; nearly all actives have a fitted effect of over 50% in size
Outline: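 Cytotoxicity read as CellTiter-Glo luminescence (30 min, room temperature) in the same wells as the beta-lactamase readout. HEK293T PR-UAS-bla cells in charcoal-stripped 2% FBS received compound and R5020, then 16 h at 37C, 5% CO2.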

[18] = molecular target: Nuclear receptor subfamily 1 group I member 2 (Rattus norvegicus) (UniProt Q9R1A7); assay: Rat pregnane X receptor (rPXR) activation by small molecules, qHTS assay (AID 1346983); details: rPXR luciferase reporter cells, One-Glo luminescence, 24 h; max activation: active compounds read high; also: nearly all actives have a fitted effect of over 20% in size; also: potency is read from the fitted curve at half-maximal effect
Outline: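 Cell-based rPXR luciferase reporter assay, 2,000 cells per well, rested 5hr at 37 C before compound addition in DMSO, then 24 hr at 37 C. One-Glo reagent was added and luminescence read after 30 min at room temperature.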

[19] = molecular target: Nuclear receptor subfamily 1 group I member 2 (Homo sapiens) (UniProt O75469); assay: CYP3A4 induction through human pregnane X receptor (PXR) by small molecules, qHTS assay (AID 1346984); also: nearly all actives have a fitted effect of over 40% in size; also: potency is read from the fitted curve at half-maximal effect
Outline: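 DPX-2 cells (HepG2 co-transfected with PXR and CYP3A4 promoter-luciferase) treated with compounds 24 h at 37C; luciferin-IPA CYP3A4 substrate 3uM final added for 3 h, then One-Glo; luminescence read. qHTS format.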

[20] = molecular target: Nuclear receptor subfamily 1 group I member 2 (Homo sapiens) (UniProt O75469); assay: Human pregnane X receptor (PXR) activation by small molecules, qHTS assay (AID 1346985); also: nearly all actives have a fitted effect of over 40% in size
Outline: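 DPX-2 cells (HepG2 co-transfected with a PXR response element and a CYP3A4-promoter luciferase construct) were seeded at 2,000 per well, rested 5 hr at 37C, then exposed to DMSO-dissolved compounds for 24 hr. Activation was read as luciferase luminescence.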
% is scaled to controls: 0 for no effect and ±100 for the full control effect.

Sequence of Nuclear receptor subfamily 1 group I member 2 (Homo sapiens) (O75469 whole entry, looked up): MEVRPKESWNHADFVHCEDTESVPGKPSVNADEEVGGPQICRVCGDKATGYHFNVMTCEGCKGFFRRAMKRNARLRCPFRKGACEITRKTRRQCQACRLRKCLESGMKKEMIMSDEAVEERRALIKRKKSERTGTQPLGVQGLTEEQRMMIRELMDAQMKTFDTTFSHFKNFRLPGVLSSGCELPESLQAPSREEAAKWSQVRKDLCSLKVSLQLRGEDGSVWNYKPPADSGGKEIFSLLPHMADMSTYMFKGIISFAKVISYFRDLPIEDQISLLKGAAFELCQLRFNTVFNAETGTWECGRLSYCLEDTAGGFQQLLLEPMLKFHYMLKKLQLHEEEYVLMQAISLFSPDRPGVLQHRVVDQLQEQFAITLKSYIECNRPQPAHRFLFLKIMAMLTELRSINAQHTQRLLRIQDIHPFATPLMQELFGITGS
Sequence of Progesterone receptor (Homo sapiens) (P06401 whole entry, looked up): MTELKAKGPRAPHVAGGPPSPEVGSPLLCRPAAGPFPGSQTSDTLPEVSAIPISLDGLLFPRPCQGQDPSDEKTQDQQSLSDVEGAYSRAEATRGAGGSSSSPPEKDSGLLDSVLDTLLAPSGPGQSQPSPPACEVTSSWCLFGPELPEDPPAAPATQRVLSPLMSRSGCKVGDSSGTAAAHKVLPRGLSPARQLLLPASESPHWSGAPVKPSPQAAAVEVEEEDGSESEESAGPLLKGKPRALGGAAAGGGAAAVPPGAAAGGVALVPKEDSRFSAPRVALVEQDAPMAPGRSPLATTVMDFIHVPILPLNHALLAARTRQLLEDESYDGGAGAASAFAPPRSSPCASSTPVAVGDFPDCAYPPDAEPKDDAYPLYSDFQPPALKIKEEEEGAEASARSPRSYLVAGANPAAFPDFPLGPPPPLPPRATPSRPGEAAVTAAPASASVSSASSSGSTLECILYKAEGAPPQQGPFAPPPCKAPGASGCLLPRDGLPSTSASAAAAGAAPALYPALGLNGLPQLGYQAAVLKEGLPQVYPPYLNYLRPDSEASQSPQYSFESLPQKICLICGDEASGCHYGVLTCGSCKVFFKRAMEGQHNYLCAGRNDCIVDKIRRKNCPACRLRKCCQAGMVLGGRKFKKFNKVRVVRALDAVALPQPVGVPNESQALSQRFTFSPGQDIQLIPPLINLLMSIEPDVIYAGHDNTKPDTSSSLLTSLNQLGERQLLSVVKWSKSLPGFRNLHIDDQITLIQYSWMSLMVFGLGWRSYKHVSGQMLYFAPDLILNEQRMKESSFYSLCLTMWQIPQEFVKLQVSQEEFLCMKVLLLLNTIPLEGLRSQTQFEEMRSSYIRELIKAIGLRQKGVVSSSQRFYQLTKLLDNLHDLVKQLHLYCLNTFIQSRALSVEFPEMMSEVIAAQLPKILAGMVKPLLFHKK
Sequence of Thyrotropin receptor (Homo sapiens) (P16473 whole entry, looked up): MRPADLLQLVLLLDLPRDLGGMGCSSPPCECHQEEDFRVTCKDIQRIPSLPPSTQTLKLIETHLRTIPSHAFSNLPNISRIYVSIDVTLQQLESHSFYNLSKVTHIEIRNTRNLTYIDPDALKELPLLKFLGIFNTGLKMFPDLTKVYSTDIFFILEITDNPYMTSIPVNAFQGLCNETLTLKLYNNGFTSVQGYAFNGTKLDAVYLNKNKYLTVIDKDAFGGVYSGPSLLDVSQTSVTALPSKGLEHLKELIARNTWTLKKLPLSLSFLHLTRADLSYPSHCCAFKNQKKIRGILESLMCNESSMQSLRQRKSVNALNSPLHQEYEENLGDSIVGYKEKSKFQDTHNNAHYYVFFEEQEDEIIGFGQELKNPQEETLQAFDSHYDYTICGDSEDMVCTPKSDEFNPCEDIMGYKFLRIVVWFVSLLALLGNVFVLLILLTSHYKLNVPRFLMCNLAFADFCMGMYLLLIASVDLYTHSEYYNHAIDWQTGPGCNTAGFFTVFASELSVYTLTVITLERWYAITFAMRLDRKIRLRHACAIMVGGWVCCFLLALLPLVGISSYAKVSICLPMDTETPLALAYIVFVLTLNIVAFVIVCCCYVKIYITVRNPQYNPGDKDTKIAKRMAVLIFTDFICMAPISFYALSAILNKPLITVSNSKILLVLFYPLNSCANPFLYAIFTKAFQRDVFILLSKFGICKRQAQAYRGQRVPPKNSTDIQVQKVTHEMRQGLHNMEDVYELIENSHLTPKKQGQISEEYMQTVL
Sequence of Nuclear receptor subfamily 1 group I member 2 (Rattus norvegicus) (Q9R1A7 whole entry, looked up): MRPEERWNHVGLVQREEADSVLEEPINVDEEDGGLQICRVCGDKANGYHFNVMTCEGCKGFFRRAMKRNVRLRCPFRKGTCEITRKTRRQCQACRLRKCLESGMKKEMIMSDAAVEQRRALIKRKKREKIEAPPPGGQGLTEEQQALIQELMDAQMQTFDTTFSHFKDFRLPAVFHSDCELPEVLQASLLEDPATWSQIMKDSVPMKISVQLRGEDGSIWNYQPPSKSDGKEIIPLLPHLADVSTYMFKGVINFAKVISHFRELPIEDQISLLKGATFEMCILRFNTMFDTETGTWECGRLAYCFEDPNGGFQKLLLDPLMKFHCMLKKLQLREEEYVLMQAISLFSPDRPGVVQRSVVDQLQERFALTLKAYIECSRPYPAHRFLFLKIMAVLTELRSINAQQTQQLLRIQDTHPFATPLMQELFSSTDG
Sequence of Thyrotropin-releasing hormone receptor (Homo sapiens) (P34981 whole entry, looked up): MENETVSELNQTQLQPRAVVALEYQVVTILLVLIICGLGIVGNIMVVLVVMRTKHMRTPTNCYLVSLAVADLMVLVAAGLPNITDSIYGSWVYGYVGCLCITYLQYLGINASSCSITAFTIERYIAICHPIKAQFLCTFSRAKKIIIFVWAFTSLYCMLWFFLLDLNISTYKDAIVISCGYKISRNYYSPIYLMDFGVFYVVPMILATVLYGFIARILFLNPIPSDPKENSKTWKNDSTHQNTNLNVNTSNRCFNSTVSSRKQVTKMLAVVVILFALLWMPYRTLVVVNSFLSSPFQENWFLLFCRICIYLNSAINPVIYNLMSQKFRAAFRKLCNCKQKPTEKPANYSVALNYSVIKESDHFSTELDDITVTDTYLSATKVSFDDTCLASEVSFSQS

Oc1ccc(CCNCCCCCCNCCc2ccccc2)cc1O
inactive: Potency [1] | Potency [2] | Potency [3] | Potency [4] | outcome [5] | outcome [6] | outcome [7] | outcome [8] | outcome [9] | Potency [10] | Potency [11] | Potency [12] | Potency [13]

O=C(O)c1c2ccccc2cc2ccccc12
inactive: Potency [1] | Potency [14] | Potency [4] | outcome [6] | outcome [8] | outcome [9] | Potency [15] | Potency [10] | Potency [16] | Potency [11] | Potency [12] | Potency [13]

Cc1ccc(Cl)c(OCC(O)CNC(C)(C)C)c1 (stereo unspecified)
inactive: Potency [14] | Potency [2] | Potency [3] | Potency [17] | Potency [4] | outcome [5] | outcome [6] | outcome [7] | outcome [9] | Potency [15] | Potency [10] | Potency [16] | Potency [11] | Potency [12]

Nc1cccc2c(=O)[nH][nH]c(=O)c12
inactive: Potency [1] | Potency [14] | Potency [3] | outcome [5] | outcome [6] | outcome [7] | Potency [10] | Potency [12] | Potency [13]

CCC(C)CCCC(C)(C)O (stereo unspecified)
inactive: Potency [14] | Potency [2] | Potency [3] | Potency [17] | Potency [4] | outcome [5] | outcome [6] | outcome [7] | outcome [8] | outcome [9] | Potency [15] | Potency [16] | Potency [11] | Potency [12] | Potency [13]

Nc1nc(Cl)nc2c1ncn2[C@H]1C[C@H](O)[C@@H](CO)O1
active: Potency [13] 1.71 µM
inactive: Potency [14] | Potency [2] | Potency [3] | Potency [17] | Potency [4] | outcome [5] | outcome [6] | outcome [7] | outcome [8] | outcome [9] | Potency [10] | Potency [16] | Potency [11] | Potency [12]

CC(=O)OCC(=O)[C@@]1(O)CC[C@H]2[C@@H]3CCC4=CC(=O)C=C[C@]4(C)[C@@]3(F)[C@@H](O)C[C@@]21C
active: Potency [18] 8.91 µM | Potency [19] 0.631 µM
inactive: Potency [1] | Potency [14] | Potency [4] | outcome [5] | outcome [6] | outcome [7] | outcome [9] | Potency [15] | Potency [10] | Potency [11] | Potency [12] | Potency [13] | Potency [20]

O=[N+]([O-])c1ccc(Cl)cc1Cl
active: Potency [2] 24 µM
inactive: Potency [14] | Potency [3] | Potency [17] | outcome [5] | outcome [6] | outcome [7] | outcome [8] | outcome [9] | Potency [15] | Potency [10] | Potency [16] | Potency [11] | Potency [12] | Potency [13]

CC(=O)CC/C=C(\C)CC/C=C(\C)CC/C=C(\C)CCC=C(C)C
inactive: Potency [14] | Potency [2] | Potency [3] | Potency [17] | Potency [4] | outcome [5] | outcome [6] | outcome [7] | Potency [10] | Potency [16] | Potency [11] | Potency [12]
active: Potency [13] 23.7 µM

CCC(=O)O[C@@H]1C[C@H]2CC[C@]1(C)C2(C)C
inactive: Potency [14] | Potency [2] | Potency [3] | Potency [17] | Potency [4] | outcome [6] | outcome [7] | outcome [8] | outcome [9] | Potency [15] | Potency [10] | Potency [11] | Potency [12] | Potency [13]

CCCCCCCCCCCCCCCCC(=O)O
inactive: Potency [14] | Potency [2] | Potency [3] | Potency [17] | Potency [4] | outcome [5] | outcome [7] | outcome [8] | outcome [9] | Potency [16] | Potency [11] | Potency [12] | Potency [13]

CCCc1nc(C)c2c(=O)[nH]c(-c3cc(S(=O)(=O)N4CCN(CC)CC4)ccc3OCC)nn12
inactive: Potency [14] | Potency [2] | Potency [3] | Potency [17] | outcome [5] | outcome [6] | Potency [15] | Potency [10] | Potency [16] | Potency [11] | Potency [12]
active: Potency [18] 3.55 µM

CC[C@H](NC(C)C)[C@H](O)c1ccc(O)c2[nH]c(=O)ccc12
inactive: Potency [14] | Potency [2] | Potency [3] | Potency [17] | outcome [5] | outcome [6] | outcome [7] | outcome [8] | outcome [9] | Potency [15] | Potency [10] | Potency [11] | Potency [12] | Potency [13] | max activation [18] -3.27% | Potency [19] | Potency [20]

CC(C)(O)C(=O)O
inactive: Potency [14] | Potency [2] | Potency [3] | Potency [17] | Potency [4] | outcome [5] | outcome [6] | outcome [7] | Potency [10] | Potency [16] | Potency [11] | Potency [12] | Potency [13]

CCCCCCC/C=C/C=O
inactive: Potency [14] | Potency [2] | Potency [3] | Potency [17] | outcome [7] | outcome [8] | outcome [9] | Potency [15] | Potency [10] | Potency [16] | Potency [11] | Potency [12] | Potency [13]

O=C(C1CCCCC1)N1CC(=O)N2CCCc3ccccc3C2C1 (stereo unspecified)
active: Potency [13] 7.5 µM
inactive: Potency [14] | Potency [2] | Potency [3] | Potency [17] | Potency [4] | outcome [5] | outcome [6] | outcome [8] | outcome [9] | Potency [10] | Potency [16] | Potency [11] | Potency [12]

O=C(O)c1ccccc1[N+](=O)[O-]
inactive: Potency [14] | Potency [2] | Potency [3] | Potency [17] | Potency [4] | outcome [8] | outcome [9] | Potency [10] | Potency [11] | Potency [12] | Potency [13]

COc1ccc(C(=O)c2ccc(C)cc2)c(O)c1
inactive: Potency [14] | Potency [2] | Potency [17] | outcome [9] | Potency [15] | Potency [10] | Potency [16] | Potency [11] | Potency [12] | max activation [18] -1.42% | Potency [19]
active: Potency [3] 19.5 µM | Potency [13] 11 µM
